# TROY signal inh – inhibitors of TROY-dependent NF-kB signaling; Q293 LMP1-TROYcd NF-kB luciferase reporter, 4 h; inhibition, % at 10 µM; 360,000 compounds, 0.98% hits;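 active = compounds whose plate-normalised and pattern-corrected inhibition of the luciferase reporter signal at the single screening dose is 50% or more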
# TWEAK Fn14 block – TWEAK-Fn14 signaling inhibition | inhibition, % at 10 µM | TWEAK-stimulated Fn14 reporter cells, luciferase luminescence, 8 h | AID 1159606 | 360,000 compounds, 2% hits; in the data active = inhibition above about 50%
# EWS-Fli inh – EWS/Fli transcriptional activity inhibition | A673 NR0B1-luciferase reporter, viability-normalised | 350,000 compounds, 0.67% hits | inhibition, % at 12.6 µM;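 active = mean inhibition of at least 50% after viability correction, with every replicate also passing that limit; inconclusive = mean reaches 50% but only one of two replicates passes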;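 also: firefly luciferase signal divided by Alamar Blue viability fluorescence both relative to DMSO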
# LMP1 NFkB inh – reduces LMP1-driven NF-kappaB luciferase signal | LMP1-induced NF-kappaB luciferase reporter cells, luminescence | inhibition, % at 12.5 µM | 350,000 compounds, 0.69% hits | AID 504558; in the data active = inhibition above about 41%; inconclusive = no clear call, values can overlap the other calls;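 also: 0% = neutral control wells and 100% = reference inhibitor control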
# PAX8 reporter – PAX8 transcriptional activity inhibition; RMG-I TPO-luciferase reporter, SteadyGlo, 24 h; inhibition, % at 12.6 µM; 360,000 compounds, 1.2% hits; AID 652154;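 active = mean replicate inhibition at least 60% with every replicate also reaching 60%; inconclusive = only one of the two criteria is met; inactive = mean below 60% and not all replicates reaching 60%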;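 also: luciferase light reporting Pax8 driven TPO promoter activity; plate controls were median of neutral control wells for no effect and mitoxantrone controls for full effect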
# LGR2 antag – inhibitors of bursicon-induced Drosophila LGR2 receptor cAMP signaling | HEK293 LGR2, CRE-luciferase, bursicon-stimulated, 4 h | inhibition, % at 9.99 µM | 380,000 compounds, 0.35% hits | AID 720647;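 active = drop in luminescence signal, shown as inhibition above about 50% in the replicate tests, limit read from the data, passing the limit was not always enough; inconclusive = probably only some replicates passing the limit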;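 also: agonist challenge used bursicon conditioned medium at about half maximal strength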
# * marks the source's active call; other numbers are inactive results; ? = inconclusive; . = no result given; ! = a repeat was not active. Hits are enriched below; roughly 3.1% of the tested compounds scored in any of these assays.
SMILES,TROY signal inh,TWEAK Fn14 block,EWS-Fli inh,LMP1 NFkB inh,PAX8 reporter,LGR2 antag
Cc1csc(N=Nc2ccc(N(C)C)cc2)[n+]1[O-],75.4*,85.5*,-13.7,54.6*,68.1*,74.8*
C[C@H](NC(=O)C[C@H]1CC[C@H](NC(=O)c2cccnc2)[C@@H](CO)O1)c1ccccc1,.,.,-254.9,.,-36.1,-2.9
CO[C@@H]1CN(C)C(=O)c2ccc(NC(=O)NC(C)C)cc2OC[C@@H](C)N(C(=O)CN(C)C)C[C@H]1C,.,.,-6.5,.,-7.2,-5.2
COc1cccc(C(=O)NC(=S)Nn2cnnc2)c1OC,3.9,56.8*,6.3,2.6,-19.7,20.1
Cc1ccc(S(=O)(=O)N(C)C[C@@H]2Oc3ccc(NC(=O)C4CC4)cc3CC(=O)N([C@@H](C)CO)C[C@H]2C)cc1,.,.,2.5,.,-7.6,-18.3
Cc1ccc(S(=O)(=O)N2CCN(Cc3nc4ccccc4[nH]3)CC2)cc1C,52.8*,-4.3,.,-7.1,.,-14.7
COc1ccc2c3c(n(C)c2c1)[C@H](CO)N(C(=O)C1CC1)CC31CCN(Cc2cccc(F)c2)CC1,.,.,18.4,.,70.2*,-5.1
C[C@H](CO)N1C[C@H](C)[C@@H](CN(C)Cc2ccc(Oc3ccccc3)cc2)Oc2c(NC(=O)Nc3cccc4ccccc34)cccc2C1=O,.,.,9.5,.,.,-0.9
CN1CCN(CCCNC(=O)c2ccc(/C=C3/Sc4ccccc4N(Cc4cccc(Cl)c4)C3=O)cc2)CC1,51.8*,-31.4,44.8,0.0,-12.3,?
COc1ccc(-c2cn(CC[C@@H]3CC[C@@H](NC(=O)CCN4CCCCC4)[C@H](CO)O3)nn2)cc1,.,.,-3.8,.,2.7,9.7
Cc1ccc(S(=O)(=O)Nc2ccc3c(c2)CC(=O)N([C@H](C)CO)C[C@H](C)[C@H](CN(C)Cc2ccc(C(F)(F)F)cc2)O3)cc1,.,.,8.7,.,22.7,-2.3
O=C(O)c1ccccc1NC(=O)C(c1ccccc1)c1ccccc1,-14.2,11.6,7.4,2.1,-14.3,-11.3
COc1ccc(-c2cc3c(nn2)-c2ccccc2C3=O)cc1,58.9*,92.4*,39.8,51.6*,7.3,94.1*
Cc1ccc2c(Cl)cc(Cl)c(OCC(=O)Nc3cc(S(=O)(=O)N(C)C)ccc3C)c2n1,38.1,79.9*,-3.7,11.9,20.3,7.6
Cc1ccc(S(=O)(=O)N(C)C[C@H]2Oc3ccc(NC(=O)Nc4ccc(F)cc4)cc3C(=O)N([C@H](C)CO)C[C@@H]2C)cc1,.,.,12.9,.,9.0,-2.4
Cc1ccnc2c1ccc1cccnc12,-8.7,-32.2,38.3,80.2*,79.8*,14.5
Cc1ccc(-c2csc(NC(=O)/C=C/c3cccs3)n2)cc1C,3.1,19.9,-3.7,20.7,6.2,7.2
CCC(=O)N1CC2(CCN(Cc3nccs3)CC2)c2c(n(C)c3cc(OC)ccc23)[C@@H]1CO,.,.,3.8,.,.,4.2
Cc1cc(C)nc(Sc2ncnc3c2oc2ccccc23)n1,-31.0,55.5*,.,9.0,.,.
O=C(CCCc1ccccc1)NC1CC1,-9.2,-12.7,.,1.5,0.8,11.4
CC(=O)Nc1cccc(-c2ccnc3c2CC(C(=O)NCc2cccc(Cl)c2)O3)c1 (stereo not drawn),21.2,29.9,63.1*,.,34.0,2.9
COC(=O)c1ccccc1NC1=C/C(=N\S(=O)(=O)c2cccs2)c2ccccc2C1=O,51.5*!,99.3*,-14.7,85.6*!,30.5,90.9*
COc1cccc(/C=C/C(=O)Nc2ccc3c(c2)OCCO3)c1OC,7.9,-25.5,7.2,-0.2,-26.6,60.6*
Cn1c2ccccc2c2cc(/C=N/NC(=O)c3ccc(O)cc3O)ccc21,-13.5,-57.9,.,14.2,.,.
Cc1c(N=Cc2nc3ccccc3[nH]2)c(=O)n(-c2ccccc2)n1C,-34.1,-16.4,.,-8.1,.,.
SMILES,TROY signal inh,TWEAK Fn14 block,EWS-Fli inh,LMP1 NFkB inh,PAX8 reporter,LGR2 antag
Cc1ccccc1NC1=NC(=S)N(c2ccccc2)C12CCCCC2,61.8*,10.4,1.1,-0.6,8.5,.
CC1CCc2c(sc(NC(=O)CSc3ncn[nH]3)c2C#N)C1 (stereo not drawn),44.6,71.6*,64.2*,27.8,25.6,9.4
O=c1c2ccccc2cnn1CCOc1ccccc1,71.8*,97.1*,.,74.1*,.,86.4*
O=C(Nc1cccc(F)c1)N1C[C@@H]2N[C@H](C1)C2c1ccc(-c2ccncc2)cc1 (stereo partly drawn),.,.,11.2,.,-10.1,-4.2
O=C(NCCc1ccccc1)C1Cc2c(-c3ccc4c(c3)OCO4)ccnc2O1 (stereo not drawn),9.9,16.4,-4.1,.,5.6,0.4
COc1cc(OC)cc(C(=O)NC(C(=O)Nc2ccc3c(c2)OCCO3)C(C)C)c1 (stereo not drawn),51.8*,55.7*,-9.2,-1.1,-41.9,-5.9
CC(C)NC(=O)Nc1ccc2c(c1)C(=O)N([C@H](C)CO)C[C@@H](C)[C@@H](CN(C)C(=O)Nc1ccc(C(F)(F)F)cc1)OCCCC[C@@H](C)O2,.,.,28.1,.,8.1,-11.6
O=C(Nc1ccc(F)cc1)N[C@@H]1CC[C@@H](CCNC(=O)c2ccccc2F)O[C@@H]1CO,.,.,-0.3,.,.,4.6
C[C@@H]1CN([C@H](C)CO)C(=O)c2cc(NC(=O)Cc3ccccc3)ccc2O[C@@H](C)CCCCO[C@H]1CN(C)Cc1ccc(Cl)c(Cl)c1,.,.,8.8,.,97.2*,-4.8
COc1cccc(-c2cc(C(=O)Nc3ccncc3)c3ccccc3n2)c1,3.5,88.9*,.,-0.3,5.8,-0.5
COc1ccc(OCc2nc(N)nc(Nc3ccccc3OC)n2)cc1,-15.4,-2.0,.,24.1,18.3,.
COc1ccc(S(=O)(=O)Nc2ccc3c(c2)C(=O)N([C@H](C)CO)C[C@@H](C)[C@H](CN(C)C(=O)Nc2ccc(C(F)(F)F)cc2)OCCCC[C@@H](C)O3)cc1,.,.,7.2,.,61.9*,16.8
O=C(Oc1ccc(NC2=C(Cl)C(=O)c3ccccc3C2=O)cc1)c1ccc([N+](=O)[O-])cc1,23.6,20.7,.,19.0,.,.
COc1ccc2c3c(n(C)c2c1)[C@H](CO)N(C(=O)C1CCC1)CC31CCN(Cc2cccc(F)c2)CC1,.,.,32.9,.,60.4*,3.5
COc1cc2nc(Nc3ccc(C)c(Cl)c3)nc(N)c2cc1OC,32.7,101.8*,49.4,8.9,41.2,30.6
CC(C)NC(=O)N(C)C[C@H]1Oc2ccc(N(C)C)cc2CC(=O)N([C@@H](C)CO)C[C@H]1C,.,.,.,.,-9.5,-11.6
C[C@@H]1CCCCO[C@H](CN(C)Cc2ccc(C(F)(F)F)cc2)[C@@H](C)CN([C@H](C)CO)C(=O)c2cc(NC(=O)CCCCCC(=O)Nc3ccccc3N)ccc2O1,.,.,3.4,.,58.6,-18.4
COc1cc2nc(Nc3ccc(C)c(C)c3)nc(N)c2cc1OC,-43.2,-36.1,-2.8,-10.0,-5.2,-11.8
C[C@H]1CN([C@@H](C)CO)S(=O)(=O)c2ccc(C#Cc3ccc(F)cc3)cc2O[C@@H]1CN(C)C(=O)NC1CCCCC1,.,.,11.8,.,91.2*,37.4
C/C=C/c1ccccc1[C@H]1[C@@H](C#N)N(C(=O)CN2CCOCC2)[C@@H]1CO,.,.,-10.8,.,.,-15.3
